# Data taken from PubChem BioAssay (NCI).
# Compounds without any hit were thinned out: in the full panel of roughly 83,000, 20% have a hit.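 Plates (96-well) were seeded with cells, treated with compound at one concentration, and incubated for 48 hours before percent growth was determined.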 A number with no mark means an inactive call. Active and inactive are the calls of the source. The calls were made as follows: active = growth percent below 10; inactive = the rest.
# System: A549/ATCC NSCLC
# Experiment: NCI-60 one-dose screen, 48 h (100 = growth as untreated, 0 = no growth, -100 = all killed)
# Details: 10 µM unless noted
row,Structure (SMILES),growth
1,O=C1NC(=O)C(=Cc2cn(Cc3cn(Cc4ccc(Cl)cc4Cl)nn3)c3ccccc23)C(=O)N1,101%
2,CN1CCN(Cc2ccc(C(=O)Nc3cncc(C#Cc4cnc(N)c5ccccc45)c3)cc2C(F)(F)F)CC1,-67.8% (active)
3,COc1ccc(C2C3=C(COC3=O)N(CCO)c3cc4c(cc32)OCCO4)cc1 (centres undefined),76.6%
4,O=C(Nc1ccc(I)cc1F)c1cc(Cl)ccc1O,7% (active)
5,NCCOc1ccccc1/C=C1\c2ccccc2-c2ccc([N+](=O)[O-])cc21,-74.6% (active)
6,O=c1oc2ccc(I)cc2c(=O)n1-c1ccc(Cl)cc1F,6.01% (active)
7,COc1cc(/C=C2\CN(C)C/C(=C\c3cc(CN4CCOCC4)c(O)c(OC)c3)C2=O)cc(CN2CCOCC2)c1O,56.8%
8,CCOC(=O)c1sc(-c2ccc(OS(=O)(=O)C[C@]34CCC(CC3=O)C4(C)C)c(C=O)c2)nc1C,15.4%
9,COc1ccc(/C=C2/SC(=O)N(CC(=O)N3CCN(c4cc5c(cc4F)c(=O)c(C(=O)O)cn5C4CC4)CC3)C2=O)cc1,92.2%
10,COc1ccc(C)c2sc(N(Cc3cccnc3)C(=O)c3ccc(C#N)cc3)nc12,6.76% (active)
11,NC(=O)CSc1nc(-c2ccc(F)cc2)cc(-c2ccco2)n1,104%
12,CC(=O)c1ccc(Nc2nc(NCCO)nc(Nc3ccc(Cl)cc3)n2)cc1,85.6%
13,O=c1c2cc(F)cc(Cl)c2sc2c(Cl)nc3ccccc3c12,111%
14,O=Cc1cc2ccccc2nc1Nc1nccs1,96.9%
